# Inconclusive results are not listed. Where a call stands in place of a potency, no number is given. Values without a mark were called inactive. Active and inactive are the calls of the source. Calls come from the whole dose curve; as a rule, active = well fitted inhibition curve with a large enough effect; inconclusive = small, poorly fitted or top-dose-only effect; inactive = flat fitted curve, though single readings scatter.
# System: Zika virus NS2B-NS3 protease
# Assay: Primary screen GU AMC qHTS for Zika virus inhibitors (AID 1347154); note: nearly all actives have a fitted effect of over 70% in size
# How it was run: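 Unlinked Zika NS2B hydrophilic domain/NS3 protease domain noncovalent complex (25 nM final) in 10 mM Tris-HCl pH 8.0, 0.01% Tween 20, with AMC peptide substrate. Fluorescence (ex 340, em 450 nm) change over 15 min, room temperature; percent inhibition fitted to 4-parameter Hill equation.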
smiles,measurement,value
OC[C@H]1O[C@@H](n2cnc3cc(Cl)c(Cl)cc32)[C@H](O)[C@H]1O,Potency,inactive
